# In PubChem BioAssay (NCATS):
# Inconclusive results are not listed. Values without a mark were called inactive. Calls of active or inactive are those of the source. Calls follow the shape of the dose curve; as a rule, active = well fitted inhibition curve with a large enough effect; inconclusive = small, poorly fitted or top-dose-only effect; inactive = flat fitted curve, though single readings scatter.
# Molecular target: Glutathione peroxidase 1 (Homo sapiens) (UniProt P07203)
# Assay: Primary qHTS Assay for Inhibitors of Recombinant Selenoprotein Glutathione Peroxidase 1 (GPX1) (AID 1845191); also: nearly all actives have a fitted effect of over 65% in size
# Conditions: recombinant GPX1, GR-coupled NADPH fluorescence, 15 min; series mostly up to 48.8 µM; activity, negative = inhibition: at the top concentration
# How it was run: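 NADPH consumption tracked by fluorescence at 340/450 nm between t=0 and t=15 min, room temperature. Final mix: 10 nM GPX1, 100 nM glutathione reductase, 1 mM GSH, 0.5 mM NADPH, 0.5 mM cumene hydroperoxide, 0.01% BSA; 30 min compound–enzyme preincubation.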
# % is scaled to controls: 0 for no effect and ±100 for the full control effect.
# Chain of Glutathione peroxidase 1 (Homo sapiens) (P07203 whole entry, looked up): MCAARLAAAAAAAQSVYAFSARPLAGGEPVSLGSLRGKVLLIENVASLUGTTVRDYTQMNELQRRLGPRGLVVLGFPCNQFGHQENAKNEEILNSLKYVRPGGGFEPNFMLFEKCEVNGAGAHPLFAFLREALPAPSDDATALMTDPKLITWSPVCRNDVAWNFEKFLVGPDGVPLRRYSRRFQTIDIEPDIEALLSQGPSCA
SMILES,"activity, negative = inhibition",Potency,outcome
CCCC(N[C@@H](C)C(=O)N1[C@H](C(=O)O)C[C@@H]2CCCC[C@@H]21)C(=O)OCC (stereo partly drawn),-11.9%,–,–
O=C(O)CCc1cccc(O[C@@H]2O[C@H](CO)[C@@H](O)[C@H](O)[C@H]2O)c1O,0.0181% [at 27.7 µM],–,–
CCOC(=O)c1ccnc(CNCC(=O)N(CC)CCN(C)C)c1,–,inactive,–
CC(=O)O[C@@H]1[C@H](O[C@@H]2OC[C@](O)(CO)[C@H]2O)[C@@H](O[C@@H]2O[C@@H](C)[C@H](O)[C@@H](O)[C@H]2O)[C@H](OC(=O)[C@]23CCC(C)(C)C[C@H]2C2=CCC4[C@@]5(C)C[C@H](O)[C@H](O[C@@H]6O[C@H](C(=O)O)[C@@H](O)[C@H](O)[C@H]6O)[C@@](C)(C(=O)O)C5CC[C@@]4(C)[C@]2(C)CC3)O[C@@H]1C (stereo partly drawn),-5.64% [at 15.3 µM],–,–
CC1(C)OC(=O)C(OCC2CC2)=C1c1ccc(S(C)(=O)=O)cc1,–,inactive,–
CC(=O)O[C@H]1CC[C@@]2(CI)C(=CC[C@@H]3[C@@H]2CC[C@]2(C)[C@@H]([C@H](C)CCCC(C)C)CC[C@@H]32)C1,1.81% [at 9.52 µM],–,–
c1ccc(Cc2ncc3c(n2)CCNCC3)cc1,-4.04%,–,–
CC[C@H](/C=C/[C@@H](C)[C@H]1CC[C@H]2[C@@H]3CC=C4C[C@@H](O)CC[C@]4(C)[C@H]3CC[C@]12C)C(C)C,-3.99% [at 4.49 µM],–,–
O=C(/C=C/c1ccc(O)cc1)OCC1=C[C@@H](O)[C@@H]2C=CO[C@@H](O[C@@H]3O[C@H](CO)[C@@H](O)[C@H](O)[C@H]3O)[C@H]12,–,–,inactive [at 27.7 µM]
C=CC(C)(O)CC/C=C(\C)C(=O)OCC1OC(OC2CCC3(C)C(CCC4(C)C3CC=C3C5CC(C)(C)C(O)CC5(C(=O)O)CCC34C)C2(C)C)C(O)C(OC2OC(CO)C(O)C(OC3OC(CO)C(O)C(OC4OC(COC5OC(CO)C(O)C(O)C5O)C(O)C(O)C4O)C3O)C2O)C1O (stereo not drawn),–,–,inactive [at 9.52 µM]
CC1=C(CC(=O)O)c2cc(F)ccc2C1=Cc1ccc(S(C)(=O)=O)cc1,–,–,inactive
CC1(C)CC[C@]2(C(=O)O[C@@H]3O[C@H](CO)[C@@H](O)[C@H](O)[C@H]3O)CC[C@]3(C)C(=CCC4[C@@]5(C)C[C@@H](O)[C@H](O)C(CO)(CO)C5CC[C@]43C)C2[C@@H]1O (stereo partly drawn),3.62% [at 15.3 µM],–,–
NS(=O)(=O)NCCNc1nonc1C(=Nc1ccc(F)c(Br)c1)NO,–,inactive,–
COc1cc(CCc2ccccc2)c(C(=O)O)c2c1CC(C(C)(C)O)O2 (stereo not drawn),-9.77% [at 27.7 µM],–,–
C[C@@H]1CC[C@]2(C)C3(C)CC[C@@]2(OC3=O)[C@@]12C[C@H](c1ccoc1)OC2=O,–,–,inactive [at 27.7 µM]
COC(=O)CC[C@@H](C)[C@H]1CC[C@H]2[C@@H]3CC(=O)[C@H]4C[C@H](OC(C)=O)CC[C@]4(C)[C@H]3CC[C@]12C,2.89%,–,–
C[C@@H]1O[C@@H](O[C@H]2[C@H](OC(=O)C34CCC5(C)C(=CCC6C7(C)CC(O)C(O[C@@H]8O[C@H](C(=O)O)[C@@H](O)[C@H](O)[C@H]8O)C(C)(C(=O)O)C7CCC65C)C3CC(C)(C)CC4O)O[C@H](C)[C@@H](O)[C@@H]2O)[C@H](O)[C@@H](O[C@@H]2OC[C@](O)(CO)[C@H]2O[C@@H]2O[C@H](CO)[C@@H](O)[C@H](O)[C@H]2O)[C@H]1O (stereo partly drawn),-10.2% [at 9.52 µM],–,–
CC1(O)CCC2C(C(=O)O)=COC(OC3OC(CO)C(O)C(O)C3OC(=O)/C=C/c3ccc(O)cc3)C21 (stereo not drawn),1.23% [at 27.7 µM],–,–
C[C@@H]1O[C@@H](OC[C@H]2O[C@@H](OCCc3ccccc3)[C@H](O)[C@@H](O)[C@@H]2O)[C@H](O)[C@H](O)[C@H]1O,–,–,inactive [at 27.7 µM]

SMILES,"activity, negative = inhibition",Potency,outcome
C[C@@H]1CCC2C(C)(C)[C@H](O)CC[C@]2(C)[C@@]12Cc1c(O)cc3c(c1O2)CN(CCO)C3=O (stereo partly drawn),-13.4% [at 27.7 µM],–,–
O=C(C1CC1)N1CC[C@@H](Cc2n[nH]c(=O)n2-c2ccc(-c3ccc4occc4c3)cc2)C1,–,inactive,–
C=C1CC[C@H]2[C@@](C)(CCC[C@@]2(C)C(=O)O)[C@@H]1CCC(C)CCO (stereo partly drawn),–,–,inactive [at 27.7 µM]
COc1ccc(C(O[C@@H]2O[C@H](CO)[C@@H](O)[C@H](O)[C@H]2O)C(CO)Oc2ccc(/C=C/CO)cc2OC)cc1O (stereo partly drawn),–,–,inactive [at 27.7 µM]
C[C@@H]1C[C@H](O)/C=C/[C@H](O)[C@@H](O)CC(=O)O1,–,–,inactive
C=C(C)C1CC2(CO)C(=CC1=O)CCC(O)C2C (stereo not drawn),4.32%,–,–
C[C@@H]1O[C@@H](O[C@@H]2[C@@H](O)[C@H](O[C@@H]3[C@@H](O)[C@@H](O)[C@H](O[C@H]4[C@H](OC(=O)[C@]56CCC(C)(C)C[C@H]5C5=CCC7[C@@]8(C)C[C@H](O)[C@H](O[C@@H]9O[C@@H](C)[C@H](O)[C@@H](O)[C@H]9O)[C@@](C)(CO)C8CC[C@@]7(C)[C@]5(C)C[C@H]6O)O[C@H](C)[C@H](O)[C@@H]4O)O[C@H]3C)OC[C@H]2O)[C@H](O)[C@H](O)[C@H]1O (stereo partly drawn),–,–,inactive [at 9.52 µM]
C=C1CCC2C(C)(C)C(O)CCC2(C)C1CCC(C)CCOC(=O)CCC(=O)O (stereo not drawn),-15.6% [at 27.7 µM],–,–
OCc1ccccc1O[C@@H]1O[C@H](CO)[C@@H](O)[C@H](O)[C@H]1O,–,inactive,–
COc1cc(CC(COC2OC(CO)C(O)C(O)C2O)c2cc(/C=C/CO)cc(OC)c2O)ccc1O (stereo not drawn),-13.8% [at 27.7 µM],–,–
CC(/C=C/C1(O)C2(C)COC1(C)CC(=O)C2)O[C@@H]1O[C@H](CO)[C@@H](O)[C@H](O)[C@H]1O (stereo partly drawn),–,–,inactive [at 27.7 µM]
CN1C(=O)c2ccccc2-n2c(nc3ccccc3c2=O)[C@@]12O[C@H]2c1ccccc1,-2.63% [at 27.7 µM],–,–
CC1OC(OC2C(C)OC(OC3C(OC(=O)/C=C/c4ccc(O)cc4)C(CO)OC(OC4(COC(=O)/C=C/c5ccc(O)cc5)OC(CO)C(O)C4O)C3OC3OCC(O)(CO)C3O)C(O)C2O)C(O)C(O)C1O (stereo not drawn),-11% [at 15.3 µM],–,–
N[C@@H](CC(=O)N1CCn2c(nnc2C(F)(F)F)C1)Cc1[nH]nc2c(F)c(F)ccc12,-5.44%,–,–
COC(=O)C1=CO[C@@H](O[C@@H]2O[C@H](CO)[C@@H](O)[C@H](O)[C@H]2O)[C@@H]2[C@@H](C)[C@@H](O)C[C@H]12,–,inactive,–
CCn1cc(C2=NOC(C(=O)Nc3c(C)n(C)n(-c4ccccc4)c3=O)C2)c(C)n1 (stereo not drawn),2.41%,–,–
CCC(NC(=O)CC(NC(=O)C(CO)NC(=O)C(CC)NC(=O)c1ccc[nH]1)c1ccccc1)C(=O)O (stereo not drawn),–,–,inactive [at 15.3 µM]
CC(C)=CCCC1(C)Oc2cc3c(c4c2C2C(O4)C(C)(O)CCC21)CN(C(CCC(=O)O)C(=O)O)C3=O (stereo not drawn),3.18% [at 27.7 µM],–,–
O=S(=O)(Nc1ccc(C(O)(C(F)(F)F)C(F)(F)F)cc1)c1cccs1,0.312%,–,–
